Assay results published in PubChem BioAssay (Tox21).
Inconclusive results are not listed. Activity calls are given as the source filed them. Unless noted, the call rests on the fitted dose curve; in most records, active means well fitted curve in the direction sought with a large enough effect in the repeat runs; inconclusive means weak or mixed curves; inactive means no such curve, though single readings can be large; an effect the other way counts as inactive or inconclusive.

Assays:
[1] = qHTS assay to identify small molecule antagonists of the glucocorticoid receptor (GR) signaling pathway - cell viability counter screen (AID 720693); further: nearly all actives have a fitted effect of over 55% in size; further: potency means the concentration at half of the fitted maximal effect
[2] = qHTS assay for identifying genotoxic compounds that show differential cytotoxicity against isogenic chicken DT40 cell lines with known DNA damage response pathways - wild type cell line (AID 743012); further: nearly all actives have a fitted effect of over 60% in size; further: potency means the concentration at half of the fitted maximal effect
Procedure, shortened: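 300 wt DT40 cells/well; cpd (DMSO) pintool-transferred after ~0.5 h at 37 C/5% CO2; 40 h incubation; CellTiter-Glo added, 30 min RT; luminescence read.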

[3] = qHTS assay for identifying genotoxic compounds that show differential cytotoxicity against isogenic chicken DT40 cell lines with known DNA damage response pathways - Rev3 mutant cell line (AID 743014); further: nearly all actives have a fitted effect of over 55% in size; further: potency means the concentration at half of the fitted maximal effect
[4] = qHTS assay for identifying genotoxic compounds that show differential cytotoxicity against isogenic chicken DT40 cell lines with known DNA damage response pathways - Rad54/Ku70 mutant cell line (AID 743015); further: nearly all actives have a fitted effect of over 60% in size; further: potency means the concentration at half of the fitted maximal effect
[5] = qHTS assay to identify small molecule antagonists of the androgen receptor (AR) signaling pathway - cell viability counter screen (AID 743033; further: nearly all actives have a fitted effect of over 45% in size; further: potency means the concentration at half of the fitted maximal effect)
[6] = molecular target: Androgen receptor (Homo sapiens) (UniProt P10275); assay: qHTS assay to identify small molecule agonists of the androgen receptor (AR) signaling pathway using the MDA cell line (AID 743040; further: nearly all actives have a fitted effect of over 20% in size; further: potency means the concentration at half of the fitted maximal effect)
Procedure, shortened: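 Stable MMTV-luciferase reporter in MDA-kb2 cells; note the promoter carries GR as well as AR response elements. 16 h compound treatment, 37C, 0% CO2; ONE-Glo luminescence endpoint.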

[7] = qHTS assay to identify small molecule antagonists of the androgen receptor (AR) signaling pathway using the MDA cell line - cell viability counter screen (AID 743041; further: nearly all actives have a fitted effect of over 45% in size; further: potency means the concentration at half of the fitted maximal effect)
Procedure, shortened: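 Using the breast carcinoma line MDA-kb2 AR-luc, test chemicals were co-incubated with R1881 for 16 h; CellTiter-Fluor reagent, added at 15.5 h, provided a fluorescence measure of live cells.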

[8] = molecular target: Androgen receptor (Homo sapiens) (UniProt P10275); assay: qHTS assay to identify small molecule antagonists of the androgen receptor (AR) signaling pathway using the MDA cell line (AID 743042; further: nearly all actives have a fitted effect of over 55% in size; further: potency means the concentration at half of the fitted maximal effect)
Procedure, shortened: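 Antagonist mode: compounds plus R1881 agonist added to MDA-kb2 AR-luc cells, incubated 16 h at 37C. Luciferase reporter luminescence quantified, with multiplexed CellTiter-Fluor readout for cell viability.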

[9] = molecular target: Androgen receptor (Homo sapiens) (UniProt P10275); assay: qHTS assay to identify small molecule antagonists of the androgen receptor (AR) signaling pathway (AID 743035; active means well fitted inhibition curve with a large enough effect in the signal ratio in the repeat runs, not every such curve was filed as active; the % refers to the signal ratio; further: potency means the concentration at half of the fitted maximal effect)
Procedure, shortened: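 In this cell-based reporter screen, compounds were tested in concentration series against R1881-activated HEK293 cells expressing beta-lactamase under UAS control; after 16 h at 37C, FRET substrate was added and fluorescence read 2 h later.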

[10] = molecular target: Androgen receptor (Homo sapiens) (UniProt P10275); assay: qHTS assay to identify small molecule agonists of the androgen receptor (AR) signaling pathway (AID 743036; active means well fitted activation curve with a large enough effect in the signal ratio in the repeat runs, with a control signal flat, not every such curve was filed as active; the % refers to the signal ratio)
Procedure, shortened: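 Fluorescence from a beta-lactamase FRET substrate served as read-out in AR-UAS-bla GripTite HEK293 cells. Cells were treated with DMSO-dissolved compounds for 16 h at 37C, then with LiveBLAzer B/G substrate for 2 h at room temperature.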

Measured: Potency

Chain of Androgen receptor (Homo sapiens) (P10275 whole entry, looked up): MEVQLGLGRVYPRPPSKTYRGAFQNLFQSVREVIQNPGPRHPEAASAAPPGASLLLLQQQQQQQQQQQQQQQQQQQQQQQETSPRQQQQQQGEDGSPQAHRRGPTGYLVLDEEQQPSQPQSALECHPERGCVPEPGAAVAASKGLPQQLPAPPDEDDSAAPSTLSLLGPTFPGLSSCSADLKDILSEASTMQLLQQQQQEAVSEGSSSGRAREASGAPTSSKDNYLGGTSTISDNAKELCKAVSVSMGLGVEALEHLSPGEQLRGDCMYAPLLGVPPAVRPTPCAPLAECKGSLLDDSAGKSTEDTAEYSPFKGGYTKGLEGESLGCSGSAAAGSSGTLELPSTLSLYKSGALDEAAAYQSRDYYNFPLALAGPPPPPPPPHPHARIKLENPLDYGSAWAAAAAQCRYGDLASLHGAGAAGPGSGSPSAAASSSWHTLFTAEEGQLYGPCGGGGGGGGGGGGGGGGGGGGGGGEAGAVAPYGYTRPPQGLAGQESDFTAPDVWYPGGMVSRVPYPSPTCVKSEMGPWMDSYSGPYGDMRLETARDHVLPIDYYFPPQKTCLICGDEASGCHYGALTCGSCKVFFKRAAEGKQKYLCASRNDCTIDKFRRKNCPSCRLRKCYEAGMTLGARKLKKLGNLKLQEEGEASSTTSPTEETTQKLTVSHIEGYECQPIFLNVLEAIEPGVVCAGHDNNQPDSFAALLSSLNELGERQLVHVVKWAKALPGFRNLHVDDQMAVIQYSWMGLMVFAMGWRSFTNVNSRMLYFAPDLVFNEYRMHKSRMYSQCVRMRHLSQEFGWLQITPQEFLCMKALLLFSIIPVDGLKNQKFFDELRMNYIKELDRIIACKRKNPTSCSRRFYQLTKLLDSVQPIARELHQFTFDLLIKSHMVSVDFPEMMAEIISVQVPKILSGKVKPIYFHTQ

COc1cc(Br)c(C[N+]2(CCOCCC3CCC4CC3C4(C)C)CCOCC2)cc1OC (configuration not stated)
active: [2] 1.5 µM | [3] 2.66 µM | [4] 2.66 µM
inactive: [1] | [5] | [6] | [7]

COC(F)(F)C(Cl)Cl
not listed: [9] | [10]
inactive: all other assays above

O=C(O)CCC/C=C\C[C@@H]1[C@@H](/C=C/[C@@H](O)COc2cccc(C(F)(F)F)c2)[C@H](O)C[C@@H]1O
not listed: [10]
inactive: all other assays above

CN1CCN(CCC=C2c3ccccc3Sc3ccc(S(=O)(=O)N(C)C)cc32)CC1
inactive: [1] | [6] | [7]
active: [2] 10.6 µM | [3] 13.3 µM | [4] 16.8 µM | [5] 23.9 µM

Clc1ccc(COC(Cn2ccnc2)c2ccc(Cl)cc2Cl)c(Cl)c1 (configuration not stated)
active: [2] 10.1 µM | [3] 11.4 µM | [4] 10.1 µM
not listed: [9] | [10]
inactive: all other assays above

CC#CCC(C)[C@H](O)/C=C/[C@@H]1[C@H]2c3cccc(CCCC(=O)O)c3O[C@H]2C[C@H]1O (some centres not stated)
not listed: [9] | [10]
inactive: all other assays above

CC1=C[C@H](O)CC(C)(C)[C@H]1/C=C/C(C)=C/C=C/C(C)=C/C=C/C=C(C)/C=C/C=C(C)/C=C/C1=C(C)C[C@@H](O)CC1(C)C
active: [2] 11.9 µM | [3] 18.8 µM | [4] 21.1 µM
inactive: [1] | [5] | [6] | [7]

CCCCCCCCCCCCOCCCN
not listed: [10]
inactive: all other assays above

OCC(O)COc1ccc(Cl)cc1 (configuration not stated)
not listed: [10]
inactive: all other assays above

OC(CN1CCCCC1)c1cc(-c2ccccc2)on1 (configuration not stated)
not listed: [6] | [10]
inactive: all other assays above

CCCCCCCCCCCCCC[n+]1ccc(C)cc1
inactive: [6]
active: [1] 21.3 µM | [2] 0.188 µM | [3] 0.335 µM | [4] 0.266 µM | [5] 6.01 µM | [9] 9.52 µM | [8] 5.96 µM

C#CCC(Cc1cnc2nc(N)nc(N)c2n1)c1ccc(C(=O)N[C@@H](CCC(=O)O)C(=O)O)cc1 (some centres not stated)
active: [2] 0.0106 µM | [3] 0.0168 µM | [4] 0.0237 µM | [5] 0.169 µM
not listed: [10]
inactive: all other assays above

CCCOc1cc(N)ccc1C(=O)OCCN(CC)CC
not listed: [10]
inactive: all other assays above

CC1(C)S[C@@H]2[C@H](NC(=O)[C@H](NC(=O)N3CCN(S(C)(=O)=O)C3=O)c3ccccc3)C(=O)N2[C@H]1C(=O)O
active: [6] 29.8 µM
not listed: [10]
inactive: all other assays above

O=C(NOC[C@H](O)CO)c1ccc(F)c(F)c1Nc1ccc(I)cc1F
not listed: [8] | [9] | [10]
inactive: all other assays above

C[N@+]12CCCC[C@@H]1CCC(=C(c1cccs1)c1cccs1)C2
active: [2] 5.96 µM | [3] 10.6 µM | [4] 8.41 µM | [7] 26.6 µM | [8] 18.8 µM
inactive: [1] | [5] | [9]

CC(=O)Nc1ccc(OC(=O)c2ccccc2O)cc1
not listed: [10]
inactive: all other assays above

COc1ccc(C2NC(=S)N3C(c4ccc(OC)c(OC)c4)NC(=S)N23)cc1OC (configuration not stated)
inactive: [1] | [6]
active: [2] 0.0067 µM | [3] 0.0106 µM | [4] 0.0106 µM | [5] 0.239 µM | [7] 0.15 µM | [8] 0.075 µM

CN1CCC(CN2c3ccccc3Sc3ccccc32)C1 (configuration not stated)
active: [2] 5.96 µM | [3] 4.22 µM | [4] 5.96 µM
not listed: [8] | [9]
inactive: all other assays above

C=C1CC[C@H](O)CC1=C/C=C1\CCC[C@]2(C)[C@@H]([C@H](C)CCCC(C)(C)O)CC[C@@H]12
inactive: [5] | [6] | [7]
active: [1] 10.7 µM | [2] 5.96 µM | [3] 6.68 µM | [4] 5.96 µM | [8] 26.6 µM

CN=C1C=CC(=C(c2ccc(N(C)C)cc2)c2ccc(N(C)C)cc2)C=C1
inactive: [6]
active: [1] 7.56 µM | [2] 0.531 µM | [3] 1.06 µM | [4] 0.75 µM | [5] 0.535 µM | [7] 7.5 µM | [8] 3.76 µM

CC(CCc1ccc(O)cc1)NCC(O)c1ccc(O)cc1 (configuration not stated)
not listed: [10]
inactive: all other assays above

O=C(OC[C@H]1O[C@](O)(COC(=O)c2cccnc2)[C@@H](OC(=O)c2cccnc2)[C@@H]1OC(=O)c1cccnc1)c1cccnc1
not listed: [10]
inactive: all other assays above

Oc1cc(O)cc(O)c1
not listed: [10]
inactive: all other assays above

NC(=O)c1ccc[n+]([C@@H]2O[C@H](COP(=O)([O-])OP(=O)(O)OC[C@H]3O[C@@H](n4cnc5c(N)ncnc54)[C@H](O)[C@@H]3O)[C@@H](O)[C@H]2O)c1
not listed: [9]
inactive: all other assays above

CC[C@]1(O)CC2CN(CCc3c([nH]c4ccccc34)[C@@](C(=O)OC)(c3cc4c(cc3OC)N(C)[C@H]3[C@@](O)(C(N)=O)[C@H](O)[C@]5(CC)C=CCN6CC[C@]43[C@@H]65)C2)C1 (some centres not stated)
active: [2] 0.0473 µM | [3] 0.0531 µM | [4] 0.0596 µM | [9] 0.213 µM
not listed: [10]
inactive: all other assays above

CC(=O)O[C@H]1C[C@@]2(C)[C@@H](C[C@@H](O)[C@H]3[C@@]4(C)CC[C@@H](O)[C@@H](C)[C@@H]4CC[C@@]32C)/C1=C(\CCC=C(C)C)C(=O)O
not listed: [7] | [10]
inactive: all other assays above

O=P(O)(O)OC(Cn1cncn1)(Cn1cncn1)c1ccc(F)cc1F
not listed: [10]
inactive: all other assays above

CCCCCCCCCCCCCCCCCC(=O)OC[C@@H](O)[C@H]1OC[C@H](O)[C@H]1O
not listed: [10]
inactive: all other assays above

CCCCCCOc1ccc(C(=N)N(CCCC)CCCC)c2ccccc12
inactive: [6]
active: [1] 13.4 µM | [2] 3.76 µM | [3] 5.31 µM | [4] 5.96 µM | [5] 15.1 µM | [7] 18.8 µM | [8] 16.8 µM

CO[C@@H]1[C@@H](O[C@@H]2O[C@H](C)[C@@H](O[C@H]3C[C@@](C)(O)[C@@H](OC(=O)CC(C)C)[C@H](C)O3)[C@H](N(C)C)[C@H]2O)[C@@H](CC=O)C[C@@H](C)C(=O)/C=C/C2OC2C[C@@H](C)OC(=O)C[C@H]1OC(C)=O (some centres not stated)
inactive: [1] | [5] | [6]
active: [2] 3.35 µM | [3] 5.31 µM | [4] 5.31 µM

CN1c2c(nc(N)[nH]c2=O)NCC1CNc1ccc(C(=O)NC(CCC(=O)O)C(=O)O)cc1 (configuration not stated)
not listed: [10]
inactive: all other assays above

COc1cc2c(cc1OC)[C@@H](c1ccccc1)CN(C)CC2
active: [2] 23.7 µM
not listed: [10]
inactive: all other assays above

CC(=O)[C@@]1(O)CC[C@H]2[C@@H]3C=C(Cl)C4=CC(=O)CC[C@]4(C)[C@H]3CC[C@@]21C
active: [2] 11.9 µM | [3] 23.7 µM | [4] 23.7 µM | [9] 0.674 µM | [6] 0.596 µM
inactive: [1] | [5] | [7] | [8]

CN[C@@H]1[C@H](O[C@H]2[C@H](O[C@H]3[C@H](O)[C@@H](O)[C@H](N=C(N)N)[C@@H](O)[C@@H]3N=C(N)N)O[C@@H](C)[C@]2(O)CO)O[C@@H](CO)[C@H](O)[C@H]1O
not listed: [10]
inactive: all other assays above
